{"source": "PubChem BioAssay (NCATS)", "note": "Active and inactive are the calls of the source. The call rests on the fitted dose curve; in most records, active means well fitted activation curve with a large enough effect; inconclusive means small, poorly fitted or top-dose-only effect; inactive means flat fitted curve, though single readings scatter.", "data": [{"assay": "Cellular Toxicity (caspase-3) SK-N-SH (AID 661)", "conditions": "SK-N-SH caspase-3 activation, qHTS, DMSO as zero, staurosporine as full; series mostly up to 91.7 µM", "excerpt": "NIH Chemical Genomics Center [NCGC]\nNIH Molecular Libraries Screening Centers Network [MLSCN]\nNational Institutes of Environmental Health Sciences [NIEHS]\nNational Toxicology Program [NTP]\nWe have developed a 1536-well cell-based assay for quantitative high throughput screening (qHTS) against a number of cell lines to determine in vitro caspase 3/7 activity of small molecules. This particular assay uses the SK-N-SH cell line which is derived from human neuroblastoma.\nNCGC Assay Protocol Summary:\nThe Caspase-Glo 3/7 assay (Promega) is a homogeneous method to measure caspase-3 and caspase-7 activities in cultured cells. The quantitation of caspase 3/7 activity is based on the cleavage of a peptide-aminoluciferin substrate. After caspase cleaves the substrate the free aminoluciferin is liberated and serves as the substrate of luciferase, which generates the light. The luminescent signal is proportional to amount of caspase 3/7 activity present.\nUsing the Caspase-Glo 3/7 assay, the amount of caspase 3/7 activity was measured in the SK-N-SH cell line with complete culture medium following compound treatment for 16 hours. The assay was performed in opaque white 1536-well plates. In the screen, tamoxifen and staurosporine were used as positive controls. Library compounds were measured for their ability to cause the activation of caspase 3/7 in the cell line, as reflected by an increase in luminescence signal, in a concentration-dependent manner. Data were normalized to the controls for basal activity (DMSO only) and 100% stimulation (10 uM staurosporine). AC50 values were determined from concentration-response data modeled with the standard Hill equation.\nqHTS protocol for caspase 3/7 assay in SK-N-SH cells\n[Step] [Parameter] [Value] [Description]\n1. Reagent; 5 uL; 1500 SK-N-SH cells/well\n2. Time; 5 hr; 37 °C incubation\n4. Controls; 23 nL; Tamoxifen 0.23 uM to 100 uM & staurosporine 1.4 pM to 100 uM\n5. Time; 16 hr; 37 °C incubation\n6. Reagent; 5 uL; Caspase-Glo 3/7 reagent\n7. Time; 1 hr; Room Temperature\n8. Detection; Luminescence; Viewlux plate reader\nKeywords: caspase 3/7, apoptosis, SK-N-SH cell line, luminescence, NTPHTS, NTPHTS_NCGC, NIEHS, EPA, DSSTox, MLSMR, MLSCN, NIH Roadmap, qHTS, NCGC", "values": [{"compound": "CC1=CC(C)(C)Nc2ccccc21", "outcome": "inactive"}, {"compound": "C=CCc1ccc(OC)c(OC)c1", "outcome": "inactive"}, {"compound": "CN(C)C=O", "outcome": "inactive"}, {"compound": "COc1ccc(/C=C/c2cc(OC)cc(=O)o2)cc1", "outcome": "inactive"}, {"compound": "CC1(C)CC(N=C=O)CC(C)(CN=C=O)C1", "note": "(stereo not given)", "outcome": "inactive"}, {"compound": "O=C(O)c1ccccc1C(c1ccc(O)cc1)c1ccc(O)cc1", "outcome": "inactive"}, {"compound": "Cc1ccc([N+](=O)[O-])cc1N", "outcome": "inactive"}, {"compound": "CCCCCCCCO", "outcome": "inactive"}, {"compound": "NC1=NC(S)C2N=CN=C2N1", "note": "(stereo not given)", "outcome": "inactive"}, {"compound": "CCCN(CCC)C(=O)SCC", "outcome": "inactive"}, {"compound": "C/C=C\\c1ccc(OC)cc1", "outcome": "inactive"}, {"compound": "Nc1ccc(S(=O)(=O)O)cc1", "outcome": "inactive"}, {"compound": "COCC(=O)O", "outcome": "inactive"}, {"compound": "COC(=O)c1ccc(C=O)cc1", "outcome": "inactive"}, {"compound": "OCCNCCO", "outcome": "inactive"}, {"compound": "O=C(/C=C/c1ccc(O)c(O)c1)O[C@@H](C(=O)O)[C@@H](OC(=O)/C=C/c1ccc(O)c(O)c1)C(=O)O", "outcome": "inactive"}, {"compound": "Cc1c(N=C=O)cccc1N=C=O", "outcome": "inactive"}, {"compound": "CC12CCC(CC1=O)C2(C)C", "note": "(stereo not given)", "outcome": "inactive"}, {"compound": "CC(=O)OC/C=C(\\C)CCC=C(C)C", "outcome": "inactive"}, {"compound": "CCCCCCCCCCCCCCC1CO1", "note": "(stereo not given)", "outcome": "inactive"}, {"compound": "CCCCC(CC)CN", "note": "(stereo not given)", "outcome": "inactive"}, {"compound": "O[C@@H]([C@H](O)[C@@H](O)CBr)[C@@H](O)CBr", "outcome": "inactive"}, {"compound": "O=C(O)c1ccc(O)cc1O", "outcome": "inactive"}, {"compound": "COC(=O)c1ccc(C)cc1", "outcome": "inactive"}, {"compound": "Cc1ccc(N)c([N+](=O)[O-])c1", "outcome": "inactive"}, {"compound": "O=NO", "outcome": "inactive"}, {"compound": "CCCCCCCCCCCCCC(=O)O", "outcome": "inactive"}, {"compound": "CC(C)=CCCC(C)CCO", "note": "(stereo not given)", "outcome": "inactive"}, {"compound": "C=C(C)C1CC=C(C)C(O)C1", "note": "(stereo not given)", "outcome": "inactive"}, {"compound": "C=CCOC(=O)c1ccccc1C(=O)OCC=C", "outcome": "inactive"}, {"compound": "Nc1ccc(Cl)cc1Cl", "outcome": "inactive"}, {"compound": "C=CC(=C)CCC=C(C)C", "outcome": "inactive"}, {"compound": "Cc1ccc([N+](=O)[O-])c(C)c1", "outcome": "inactive"}, {"compound": "ClCCCl", "outcome": "inactive"}, {"compound": "CCC(O)OC(O)CC", "note": "(stereo not given)", "outcome": "inactive"}, {"compound": "O=[N+]([O-])c1cccc(Cl)c1Cl", "outcome": "inactive"}, {"compound": "Cc1ccccc1C", "outcome": "inactive"}, {"compound": "O=C1CCc2ccccc2O1", "outcome": "inactive"}, {"compound": "COC(=O)CCCCC(=O)OC", "outcome": "inactive"}, {"compound": "COc1ccc2nc(N)sc2c1", "outcome": "inactive"}]}]}
